Assay outcomes: PubChem, National Center for Advancing Translational Sciences (NCATS)
Tb PYK inh – qHTS of Trypanosoma Brucei Inhibitors; pyruvate kinase (Trypanosoma brucei), Q57TT1; TbPYK enzyme, Kinase-Glo Plus ATP luminescence, 45 min; Potency, µM (doses to about 76.8 µM), for inactives: at the highest dose activity, negative = inhibition, hits mostly inhibitors; 410,000 tested, 0.12% active; also: potency is read from the fitted curve at half-maximal effect; % is scaled to controls: 0 for no effect and ±100 for the full control effect; nearly all actives have a fitted effect of over 50% in size
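Assay buffer: 50 mM TEA pH 7.2, 100 mM KCl, 10 mM MgCl2, 0.05% BSA, 0.01% Tween-20. Pyruvate kinase from T. brucei plus substrate met compound, then ADP (130 uM final). Luminescence was read post 45 min RT.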
Shiga inhibitor – A qHTS for Small Molecule Inhibitors of Shiga Toxin; Vero cells, Shiga toxin protein synthesis inhibition reporter; inhibition, % at 38.7 µM; 290,000 tested, 9.2% active; AID 2315, 2010; in the data active = inhibition mostly above about 28%, no sharp cut-off; inactive = mostly below about 43%; also: 0% is about no effect
CHX counter – Cycloheximide Counterscreen for Small Molecule Inhibitors of Shiga Toxin; max response, %; cell reporter, cycloheximide protein synthesis inhibition counterscreen; 300,000 tested, 12% active; AID 2314, 2010; in the data active = max response mostly above about 13%, no sharp cut-off; inactive = mostly below about 14%; also: read at 38.3 µM for the half of the compounds with a filed dose; 0% is about no effect
LmPK inhibitor – qHTS Assay for Inhibitors of Leishmania Mexicana Pyruvate Kinase (LmPK). Potency, µM (series often up to 57.5 µM), inactives show top-dose activity change, negative = inhibition, hits mostly inhibitors. 290,000 tested, 0.37% active. purified LmPK, Kinase-Glo ATP luminescence, 1 h. Q27686; also: potency is read from the fitted curve at half-maximal effect; % is scaled to controls: 0 for no effect and ±100 for the full control effect
Target sequence (Q27686 whole entry, looked up): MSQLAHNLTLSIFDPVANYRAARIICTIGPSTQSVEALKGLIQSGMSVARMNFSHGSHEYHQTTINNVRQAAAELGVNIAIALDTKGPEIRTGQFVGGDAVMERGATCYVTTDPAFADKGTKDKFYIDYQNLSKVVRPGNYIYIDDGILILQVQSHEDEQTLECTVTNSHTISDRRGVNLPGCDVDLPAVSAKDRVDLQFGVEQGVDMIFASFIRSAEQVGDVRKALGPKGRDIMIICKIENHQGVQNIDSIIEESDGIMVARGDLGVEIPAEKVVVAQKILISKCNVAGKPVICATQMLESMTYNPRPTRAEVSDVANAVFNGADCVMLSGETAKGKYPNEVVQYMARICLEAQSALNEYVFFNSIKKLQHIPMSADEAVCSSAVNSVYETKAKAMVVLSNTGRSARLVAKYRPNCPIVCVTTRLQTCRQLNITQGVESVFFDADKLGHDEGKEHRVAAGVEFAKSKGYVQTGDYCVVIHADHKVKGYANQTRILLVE
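Purified LmPK (0.1 nM) converted ADP (0.1 mM) to ATP with PEP (0.5 mM) in imidazole buffer pH 7.2 with KCl and MgCl2, 1 h at room temperature. ATP was read by Kinase-Glo luminescence; data normalized to uninhibited and no-enzyme controls.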
Giardia FBPA inh – qHTS Assay for Inhibitors of Fructose-1,6-bisphosphate Aldolase from Giardia Lamblia. A8B2U2. purified Giardia FBPA. Potency, µM (highest dose often 59.6 µM), without a hit: at the top dose activity, negative = inhibition, usual class: inhibitors. 290,000 tested, 0.71% active. AID 2451, 2010; also: potency is read from the fitted curve at half-maximal effect; % is scaled to controls: 0 for no effect and ±100 for the full control effect; nearly all actives have a fitted effect of over 55% in size
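Giardia FBPA (40 nM reagent) was preincubated 10 min at RT with compound (up to 57.5 uM final), then substrate plus GAPDH/TPI/NAD/arsenate coupling system with diaphorase/resazurin was added; resorufin fluorescence (525/598 nm) was read after 20 min.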
RE007 growth inh – qHTS Assay for Inhibitors of the HIV-1 protein Vpr. AID 651644, 2012. 360,000 tested, 0.21% active. S. pombe RE007 Vpr strain, BacTiter-Glo ATP luminescence, 24 h. Potency, µM (titrated, usually from 92.2 µM), for the others: at the highest dose activity change, negative = less growth, hits mostly inhibitors; active = well fitted falling curve with a large enough effect; inconclusive = small, poorly fitted or top-dose-only effect; inactive = no such curve, though single readings can be large or run the other way; also: potency is read from the fitted curve at half-maximal effect; % is scaled to controls: 0 for no effect and ±100 for the full control effect; nearly all actives have a fitted effect of over 50% in size
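Fission yeast strain RE007, carrying one chromosomally integrated HIV-1 vpr copy, was seeded at OD 0.01 in PMG+AL medium with 23 nL pinned compound. After 24 h at 30 °C and 99% humidity, viability was read by BacTiter-Glo luminescence.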
* hit, by the source's call; ? = inconclusive; / = not tested or not shown. Many of the other results were omitted from the sample, so hits are more common in it than they were. Unless noted, calls follow the shape of the dose curve; as a rule, active = well fitted curve in the direction sought with a large enough effect; inconclusive = small, poorly fitted or top-dose-only effect, or another doubt; inactive = no such curve, though single readings can be large; an effect the other way counts as inactive or inconclusive.

SMILES	Tb PYK inh	Shiga inhibitor	CHX counter	LmPK inhibitor	Giardia FBPA inh	RE007 growth inh
CCCOC(=S)NC(=O)c1sc2ccccc2c1Cl	-15.1%	63.3*	39.8*	-2.6%	-15.0%	-10.1%
Cn1nnc2cc(C(=O)N3CCC(c4ccccc4)C3)ccc21 (centres undefined)	3.4%	27.3*	10.1*	1.7%	0.0%	-7.9%
O=C(CCc1nnc(COc2ccccc2)o1)NCc1ccc(Cl)s1	-5.7%	12.7	6.0	1.3%	1.0%	2.0%
CC(=O)Oc1oc(-c2ccccc2)nc1C=Nc1ccc(N(C)C)cc1	-3.5%	38.5	9.8	-2.5%	2.4%	6.3%
COc1cc(Cl)c(C)cc1NC(=O)CC(c1ccc(F)cc1)N1Cc2ccccc2C1=O (centres undefined)	-3.9%	/	/	/	/	/
O=C(COc1ccc(/C=N/NS(=O)(=O)c2ccccc2)cc1)Nc1ccccc1	0.6%	60.2	21.0*	3.0%	-2.4%	-10.6%
O=C(/C=C/c1ccc(Cl)c(Cl)c1)N1CCOCC1	0.7%	104.3*	24.0*	-6.3%	1.0%	-1.0%
O=S(=O)(Nc1cccc2ccccc12)c1cccc2ccccc12	/	4.4	-5.0	/	/	/
CCOCCCNC(=O)c1ccc(Br)cc1	8.5%	57.2	26.5*	1.0%	3.7%	7.0%
COc1ccc2c(c1)NC(c1ccc(OCC(C)C)cc1)=NC(c1ccncc1)=N2	1.7%	/	/	/	/	/
Cc1c(Br)ccc(NC(=O)CCN2C(=O)C3C4CCC(C4)C3C2=O)c1C (centres undefined)	0.2%	33.8*	18.7*	1.5%	-0.2%	-21.8%
O=C(/C=C/c1ccc(Cl)c(Cl)c1)n1cccn1	-11.5%	-16.0	-1.6	-20.4%	3.8%	-17.3%
CCCCCC[n+]1c(-c2ccc(Cl)cc2Cl)csc1Nc1ccccc1	2.3%	-2.7	-6.1	-1.2%	2.5%	-10.4%
O=c1c2ccccc2nc(SCc2nc3ccccc3s2)n1Cc1ccco1	3.1%	-2.0	2.7	6.6%	0.4%	10.8%
CCCCCNc1nc(-c2ccccc2)cs1	/	80.1*	41.6*	-15.4%	-4.7%	/
CN(C)S(=O)(=O)c1ccc(/C(O)=C2/C(=O)C(=O)N(CCCN3CCOCC3)C2c2ccncc2)cc1 (centres undefined)	-3.7%	/	/	/	/	-10.2%
COc1ccc(N/N=C(C)/C(=N/O)C(=O)Nc2ccccc2)cc1	-5.9%	74.2*	29.1*	?	-20.5%	?
O=c1[nH]c(=O)n(Cc2ccccc2)c2c1C(C(F)(F)F)(C(F)(F)F)N=C(c1ccco1)N2	10.0%	-14.5	-1.4	11.4%	8.6%	1.1%
O=C1CN(C(=O)COc2ccc(Cl)cc2Cl)C(c2ccc(F)cc2)c2cc(F)ccc2N1 (centres undefined)	-0.3%	/	/	/	/	/
O=C(NCCc1ccccn1)c1ccc(OC2CCN(CCc3ccccc3)CC2)cc1	0.0%	65.0*	42.0*	-9.8%	/	-14.9%
Cc1cccc(NC(=O)c2ccc([N+](=O)[O-])o2)c1C	1.4%	-14.0	-4.0	0.5%	-10.7%	-25.8%
CCC(CC)c1nnc(NC(=O)c2ccc3ccccc3n2)s1	-3.8%	105.0*	37.7*	1.9%	-3.7%	-2.9%
COCCN(CCOC)c1nc(-c2ccc(C)cc2)nc2ccccc12	2.8%	73.0*	12.8*	-0.3%	-6.8%	0.4%
COc1cccc(/C=N/NC(=O)c2c(-c3ccccc3)noc2C)c1O	-7.4%	-8.1	-0.8	2.6%	21.0%	27.2%
CCC(=O)Nc1nnc(CCc2ccccc2)s1	0.7%	21.9	13.1*	2.1%	-1.3%	0.0%
N#Cc1ccc(-c2cccs2)nc1SCc1ccc(Cl)cc1Cl	-0.5%	/	/	/	/	/
c1ccc(-c2nnc(N3CCN(c4ccccn4)CC3)c3ccccc23)cc1	4.0%	-2.3	8.2	4.2%	-3.1%	18.5%
Cc1cccc2cc(C#N)c(SCc3nnc(-c4ccccc4[N+](=O)[O-])o3)nc12	-13.1%	9.4	-0.1	2.7%	0.8%	-2.6%
COc1ccc(CCNC(=O)c2ccc(Cn3c(=O)c4ccccc4n(CC(=O)C(C)(C)C)c3=O)cc2)cc1OC	-1.6%	/	/	/	/	/
